Experimental data reported in PubChem BioAssay (Tox21).
Inconclusive results are not listed. Where a call stands in place of a potency, no number is given. Calls of active or inactive are those of the source. Unless noted, calls come from the whole dose curve.

Experiments:
[1] = Nuclear factor erythroid 2-related factor 2/antioxidant responsive element (Nrf2/ARE) small molecule agonists: qHTS cell viability counter screen in human keratinocytes (AID 1919968; active = well fitted curve in the direction sought with a large enough effect in the repeat runs; an effect the other way counts as inactive or inconclusive; note: nearly all actives have a fitted effect of over 55% in size; note: potency is the fitted concentration of half-maximal effect)
Summary of the method: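 Fluorescence read-out from CellTiter-Fluor after 1 h at 37 C. Wells held HaCaT-derived ARE-luciferase reporter cells (1,500/well) treated 23 h with DMSO-dissolved compounds. Run in the same wells as the luciferase agonist read.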

[2] = biological target: Gonadotropin-releasing hormone receptor (Homo sapiens) (UniProt P30968); assay: Human gonadotropin-releasing hormone receptor (GnRHR) small molecule agonists, calcium flux assay in GnRHR-HEK293 cells (AID 1920063); note: nearly all actives have a fitted effect of over 35% in size
Chain of Gonadotropin-releasing hormone receptor (Homo sapiens) (P30968 whole entry, looked up): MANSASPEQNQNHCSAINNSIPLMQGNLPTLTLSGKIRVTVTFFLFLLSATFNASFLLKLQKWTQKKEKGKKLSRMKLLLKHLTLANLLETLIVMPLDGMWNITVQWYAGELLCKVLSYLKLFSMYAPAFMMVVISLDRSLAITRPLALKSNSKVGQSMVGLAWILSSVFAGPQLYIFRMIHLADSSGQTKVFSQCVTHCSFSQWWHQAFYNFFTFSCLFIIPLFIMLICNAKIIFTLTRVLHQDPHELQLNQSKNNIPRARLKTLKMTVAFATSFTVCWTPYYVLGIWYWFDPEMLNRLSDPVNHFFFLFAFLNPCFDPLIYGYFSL
Summary of the method: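 Calcium-dye fluorescence, Ex/Em=480/540, recorded every 1 sec over 3 min after compound addition to GnRHR-HEK293 cells. Cells had been seeded 18 hours earlier and dye-loaded for 1 hour at 37 C. Fifteen concentrations, triplicates.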

[3] = biological target: KiSS-1 receptor (Homo sapiens) (UniProt Q969F8); assay: Human kisspeptin (KISS1R) small molecule agonists, calcium flux assay in KISS1R-HEK293 cells (AID 1920064; active = well fitted curve in the direction sought with a large enough effect in the repeat runs; an effect the other way counts as inactive or inconclusive)
Chain of KiSS-1 receptor (Homo sapiens) (Q969F8 whole entry, looked up): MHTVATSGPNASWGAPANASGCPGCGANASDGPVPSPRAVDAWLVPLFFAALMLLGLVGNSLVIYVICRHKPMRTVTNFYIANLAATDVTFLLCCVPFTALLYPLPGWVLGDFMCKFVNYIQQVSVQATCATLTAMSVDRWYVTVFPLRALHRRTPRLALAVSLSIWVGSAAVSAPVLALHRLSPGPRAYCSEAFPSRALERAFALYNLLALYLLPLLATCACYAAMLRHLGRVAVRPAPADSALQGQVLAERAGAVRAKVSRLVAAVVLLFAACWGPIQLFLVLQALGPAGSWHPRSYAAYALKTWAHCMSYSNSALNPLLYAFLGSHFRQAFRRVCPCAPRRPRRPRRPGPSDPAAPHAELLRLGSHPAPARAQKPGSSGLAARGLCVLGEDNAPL
Summary of the method: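 Calcium flux read-out: kinetic fluorescence at Ex/Em=480/540, 1 s intervals over 3 min, after pin-tool compound addition to dye-loaded KISS1R-HEK293 cells. Fifteen concentrations, triplicates.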

[4] = G protein-coupled receptor (GPCR) small molecule agonists, calcium flux assay: HEK293 wild type cell line counter screen (AID 1920065)
Summary of the method: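 Agonist mode; 18 h seeding at 37 C, 1 h dye load at 37 C; compounds pinned from DMSO, ATP as positive control; kinetic fluorescence 480/540 nm, 3 min, 1 s reads; 15 concentrations, triplicate.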

[5] = p53 small molecule agonists, cell-based qHTS assay with human liver microsomes (AID 1963577)
Summary of the method: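 Compounds act here after metabolic activation: human liver microsomes and NADPH, both at 0.5 mg/mL final, were co-added to p53RE-bla cells. Incubation ran 16 h at 37 C, followed by LiveBLAzer detection.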

[6] = p53 small molecule agonists, cell-based qHTS assay with rat liver microsomes (AID 1963578)
Summary of the method: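 Read-out is beta-lactamase reporter fluorescence (LiveBLAzer, 2 h, room temperature, dark) in p53RE-bla cells treated 16 h at 37 C with compound, rat liver microsomes and NADPH, both 0.5 mg/mL final.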

[7] = p53 small molecule agonists, cell-based qHTS assay with human liver microsomes: qHTS cell viability counter screen (AID 1963579); note: nearly all actives have a fitted effect of over 45% in size
Summary of the method: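 Cells carrying the p53 response-element beta-lactamase reporter are treated for 16 h at 37 C with test compounds in the presence of human liver microsomes and NADPH (both 0.5 mg/mL final); ATP-based CellTiter-Glo luminescence then reports viability.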

[8] = p53 small molecule agonists, cell-based qHTS assay with rat liver microsomes: qHTS cell viability counter screen (AID 1963580); note: nearly all actives have a fitted effect of over 45% in size; note: potency is the fitted concentration of half-maximal effect
Summary of the method: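 Rat liver microsome (0.5 mg/mL final) and NADPH (0.5 mg/mL final) co-incubation with compounds for 16 h at 37 C on HCT-116 p53RE-bla cells; cytotoxicity taken from intracellular ATP luminescence.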

[9] = p53 small molecule agonists, cell-based qHTS assay (AID 1963582; active = well fitted activation curve with a large enough effect in the signal ratio in the repeat runs, not every such curve was filed as active; the % refers to the signal ratio; note: potency is the fitted concentration of half-maximal effect)
Summary of the method: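 Fluorescence intensity read-out of a beta-lactamase reporter under a p53 response element. Cells were exposed to DMSO-dissolved compounds for 16 h at 37 C, then developed with FRET substrate for 2 h at RT.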

[10] = biological target: 5-hydroxytryptamine receptor 2A (Homo sapiens) (UniProt P28223); assay: 5-hydroxytryptamine receptor 2A (HTR2A) small molecule agonists, cell-based qHTS assay (AID 1963587); note: nearly all actives have a fitted effect of over 30% in size
Chain of 5-hydroxytryptamine receptor 2A (Homo sapiens) (P28223 whole entry, looked up): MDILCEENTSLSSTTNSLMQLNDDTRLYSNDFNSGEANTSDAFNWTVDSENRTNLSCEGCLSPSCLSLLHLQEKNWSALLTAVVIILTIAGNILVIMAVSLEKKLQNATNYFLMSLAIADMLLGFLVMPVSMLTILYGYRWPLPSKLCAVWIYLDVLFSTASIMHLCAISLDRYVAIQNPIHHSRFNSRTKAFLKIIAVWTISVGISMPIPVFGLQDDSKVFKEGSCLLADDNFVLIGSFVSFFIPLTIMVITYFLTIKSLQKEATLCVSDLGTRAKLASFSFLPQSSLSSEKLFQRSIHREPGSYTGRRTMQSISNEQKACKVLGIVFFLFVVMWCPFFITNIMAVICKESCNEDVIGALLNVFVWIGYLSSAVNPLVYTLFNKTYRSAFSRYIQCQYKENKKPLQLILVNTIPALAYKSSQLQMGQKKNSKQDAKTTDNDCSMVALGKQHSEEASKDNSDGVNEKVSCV
Summary of the method: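 Kinetic calcium-flux fluorescence (2 min, 1 sec intervals) after compound addition in agonist mode. HTR2A-CHO cells were cultured 18 h, then dye-loaded 1 h at 37 C.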

[11] = biological target: Muscarinic acetylcholine receptor M1 (Homo sapiens) (UniProt P11229); assay: Cholinergic receptor muscarinic 1 (CHRM1) small molecule antagonists, cell-based qHTS assay (AID 1963588); note: nearly all actives have a fitted effect of over 40% in size
Chain of Muscarinic acetylcholine receptor M1 (Homo sapiens) (P11229 whole entry, looked up): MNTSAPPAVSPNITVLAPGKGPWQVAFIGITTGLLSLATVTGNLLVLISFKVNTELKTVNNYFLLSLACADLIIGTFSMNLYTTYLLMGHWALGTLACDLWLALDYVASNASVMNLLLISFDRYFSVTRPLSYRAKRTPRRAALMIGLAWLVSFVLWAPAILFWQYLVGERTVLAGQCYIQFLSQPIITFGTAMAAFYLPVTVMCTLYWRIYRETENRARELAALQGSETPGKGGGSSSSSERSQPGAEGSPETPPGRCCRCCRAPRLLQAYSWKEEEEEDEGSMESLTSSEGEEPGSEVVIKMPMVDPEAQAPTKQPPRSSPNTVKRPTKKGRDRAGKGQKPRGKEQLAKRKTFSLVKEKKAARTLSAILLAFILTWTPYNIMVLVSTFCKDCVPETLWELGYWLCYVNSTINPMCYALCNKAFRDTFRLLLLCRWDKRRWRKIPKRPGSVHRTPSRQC
Summary of the method: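 Compounds were tested at 15 concentrations in three independent runs. Dye-loaded CHRM1-CHO cells were exposed 5 min at room temperature before stimulation by acetylcholine added at 50nM. Intracellular calcium was read kinetically on FDSS for 3 min.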

[12] = biological target: Muscarinic acetylcholine receptor M1 (Homo sapiens) (UniProt P11229); assay: Cholinergic receptor muscarinic 1 (CHRM1) small molecule agonists, cell-based qHTS assay (AID 1963589); note: nearly all actives have a fitted effect of over 35% in size
Summary of the method: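 Calcium flux read-out: kinetic fluorescence at 1 sec intervals after pin-tool compound addition to dye-loaded CHRM1-CHO cells (human M1). Agonist mode; 15 concentrations tested in triplicate independent runs.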

[13] = cAMP Responsive Elements (CRE) small molecule agonists, cell-based qHTS assay (AID 1963590)
Summary of the method: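 Beta-lactamase reporter readout: LiveBLAzer B/G FRET substrate, 2 h at room temperature, added after 3 h compound treatment of CRE-bla HEK 293T cells at 37 C/5% CO2.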

[14] = cAMP Responsive Elements (CRE) small molecule antagonists, cell-based qHTS assay (AID 1963591; active = well fitted inhibition curve with a large enough effect in the signal ratio in the repeat runs, not every such curve was filed as active; the % refers to the signal ratio)
Summary of the method: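 HEK293T CRE-bla; 18 h preincubation; compound pin-transfer; NKH477 0.25 uM final, 3 h, 37 C; LiveBLAzer FRET substrate 2 h RT.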

[15] = biological target: Beta-2 adrenergic receptor (Homo sapiens) (UniProt P07550); assay: Adrenergic beta2 receptor (ADRB2) small molecule antagonists, cell-based qHTS assay (AID 1963592); note: series mostly up to about 92 µM; nearly all actives have a fitted effect of over 50% in size
Chain of Beta-2 adrenergic receptor (Homo sapiens) (P07550 whole entry, looked up): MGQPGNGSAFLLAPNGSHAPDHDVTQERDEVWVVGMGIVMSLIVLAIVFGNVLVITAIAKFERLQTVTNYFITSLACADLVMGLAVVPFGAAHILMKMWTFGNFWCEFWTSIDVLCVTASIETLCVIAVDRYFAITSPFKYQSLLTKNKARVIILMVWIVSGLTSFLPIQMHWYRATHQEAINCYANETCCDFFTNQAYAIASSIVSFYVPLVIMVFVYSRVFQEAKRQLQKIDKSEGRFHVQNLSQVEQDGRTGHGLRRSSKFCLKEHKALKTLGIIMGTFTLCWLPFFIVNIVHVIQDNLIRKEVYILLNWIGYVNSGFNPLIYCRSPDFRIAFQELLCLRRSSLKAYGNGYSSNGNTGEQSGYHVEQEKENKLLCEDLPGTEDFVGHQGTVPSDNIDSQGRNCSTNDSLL
Summary of the method: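 Assay format: CHO-ADRB2 cells, 18-20hr seeding at 37C/5% CO2, then compound plus 1nM isoproterenol agonist mix for 0.5hr RT. Homogeneous time-resolved fluorescence cAMP detection after 1hr, expressed as 665/615 nm ratio.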

[16] = biological target: Beta-2 adrenergic receptor (Homo sapiens) (UniProt P07550); assay: Adrenergic beta2 receptor (ADRB2) small molecule agonists, cell-based qHTS assay (AID 1963593);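 note: CHO cells stably overexpressing human ADRB2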
Summary of the method: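 CHO cells stably over-expressing ADRB2 were plated overnight at 37C, then dosed with compounds plus a stimulation mix containing 100uM IBMX and 25uM Ro-20-1724 for 0.5hr at room temperature. cAMP was measured by HTRF competition, 1hr.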

[17] = biological target: D(2) dopamine receptor (Homo sapiens) (UniProt P14416); assay: Dopamine D2 receptor (DRD2) small molecule agonists, cell-based qHTS assay (AID 1963594); note: nearly all actives have a fitted effect of over 35% in size
Chain of D(2) dopamine receptor (Homo sapiens) (P14416 whole entry, looked up): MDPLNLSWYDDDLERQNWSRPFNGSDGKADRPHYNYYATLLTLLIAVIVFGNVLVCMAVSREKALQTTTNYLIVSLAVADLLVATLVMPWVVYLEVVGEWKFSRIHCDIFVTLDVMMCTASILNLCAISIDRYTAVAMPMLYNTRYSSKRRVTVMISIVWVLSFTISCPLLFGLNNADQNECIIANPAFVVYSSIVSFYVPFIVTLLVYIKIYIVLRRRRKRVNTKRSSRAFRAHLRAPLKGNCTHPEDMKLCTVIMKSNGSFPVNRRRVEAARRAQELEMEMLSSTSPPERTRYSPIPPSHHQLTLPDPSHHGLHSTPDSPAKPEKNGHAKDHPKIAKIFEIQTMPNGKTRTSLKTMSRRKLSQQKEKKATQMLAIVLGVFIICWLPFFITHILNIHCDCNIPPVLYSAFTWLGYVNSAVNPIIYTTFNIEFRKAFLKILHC
Summary of the method: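 cAMP accumulation in DRD2-HEK293 cells measured by HTRF after 1 h detection; compounds added 10 min before NKH477 (200nM […]) forskolin-analogue stimulation, 30 min at room temperature, with Ro20-1724 present at 0.1 mM final.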

[18] = biological target: D(2) dopamine receptor (Homo sapiens) (UniProt P14416); assay: Dopamine D2 receptor (DRD2) small molecule antagonists, cell-based qHTS assay (AID 1963595; active = well fitted inhibition curve with a large enough effect in the signal ratio in the repeat runs, with a control signal flat; the % refers to the signal ratio; note: potency is the fitted concentration of half-maximal effect)
Summary of the method: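 In this cell-based antagonist screen, compounds act for 10 min at room temperature before a 30 min challenge with 12 nM quinpirole and 200 nM NKH477. cAMP is quantified by HTRF competition in DRD2-HEK293 cells containing 0.1 mM Ro20-1724.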

[19] = p53 small molecule agonists, cell-based qHTS assay: qHTS cell viability counter screen (AID 1963581); note: nearly all actives have a fitted effect of over 45% in size; note: potency is the fitted concentration of half-maximal effect
Summary of the method: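 Cytotoxicity read-out: ATP-based luminescence (CellTiter-Glo, 30 min RT) measured in the same wells as the p53 reporter assay, HCT-116 p53RE-bla cells, 16 h compound exposure at 37 C.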

[20] = biological target: 5-hydroxytryptamine receptor 2A (Homo sapiens) (UniProt P28223); assay: 5-hydroxytryptamine receptor 2A (HTR2A) small molecule antagonists, cell-based qHTS assay (AID 1963586); note: nearly all actives have a fitted effect of over 45% in size
Summary of the method: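 CHO cells stably expressing human HTR2A were plated for 18 h at 37 C, then loaded with calcium dye for 1 h. Compounds were preincubated 5 min at room temperature before DOI (4 nM solution) was added. Kinetic fluorescence was read for 3 min.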

SMILES | Potency [1] | Potency [2] | outcome [3] | outcome [4] | Potency [5] | Potency [6] | Potency [7] | Potency [8] | Potency [9] | Potency [10] | Potency [11] | Potency [12] | Potency [13] | Potency [14] | Potency [15] | Potency [16] | Potency [17] | Potency [18] | Potency [19] | Potency [20]
CC(=O)NCCCCCC(=O)O | inactive | inactive | inactive | inactive | inactive | inactive | inactive | inactive | inactive | inactive | inactive | inactive | inactive | inactive | inactive | inactive | inactive | inactive |  | 
CO[C@@]1(NC(=O)CSCC#N)C(=O)N2C(C(=O)O)=C(CSc3nnnn3C)CS[C@@H]21 | inactive | inactive | inactive | inactive | inactive | inactive | inactive | inactive | inactive |  |  |  | inactive | inactive | inactive |  | inactive |  |  | 
O=C(/C=C/c1ccccc1)OCCCc1ccccc1 | inactive | inactive | inactive | inactive | inactive | inactive | inactive |  | inactive | inactive | inactive | inactive | inactive | inactive | inactive |  |  |  | inactive | inactive
OC(CCCN1CCCCC1)(c1ccccc1)c1ccccc1 | inactive | inactive | inactive | inactive | inactive |  | inactive | inactive | inactive |  |  |  | inactive | inactive | inactive | inactive | inactive | 5.96 µM (active) | inactive | 
CC1=CC[C@H](C(C)C)C=C1 | inactive | inactive | inactive | inactive | inactive |  | inactive | inactive |  | inactive | inactive |  | inactive | inactive | inactive | inactive |  | inactive | inactive | inactive
C[N+]1(CC2COC(c3ccccc3)(C3CCCCC3)O2)CCCCC1 (stereo unspecified) | inactive | inactive | inactive | inactive | inactive | inactive |  | inactive |  | inactive | inactive | inactive |  |  | inactive | inactive | inactive | inactive | inactive | inactive
CC(C)NCC(O)COc1ccc(COCCOC(C)C)cc1 (stereo unspecified) | inactive | inactive | inactive | inactive | inactive | inactive | inactive |  | inactive | inactive | inactive | inactive | inactive | inactive |  |  |  | inactive | inactive | inactive
CC(C)C[C@H](NC(=O)[C@H](CCc1ccccc1)NC(=O)CN1CCOCC1)C(=O)N[C@@H](Cc1ccccc1)C(=O)N[C@@H](CC(C)C)C(=O)[C@@]1(C)CO1 | 0.298 µM (active) | inactive | inactive | inactive | inactive | inactive |  | 4.46 µM (active) | 0.112 µM (active) | inactive | inactive | inactive |  |  | inactive | inactive |  | inactive | 0.63 µM (active) | inactive
Nc1nnc(-c2cccc(Cl)c2Cl)c(N)n1 | inactive | inactive | inactive | inactive | inactive | inactive | inactive |  | inactive |  |  |  | inactive | inactive |  |  | inactive | inactive | inactive | 
Cc1c(N)cccc1Cl | inactive | inactive | inactive | inactive | inactive | inactive | inactive | inactive |  |  | inactive | inactive | inactive |  | inactive |  | inactive | inactive | inactive | inactive
N[C@H]1CN(c2c(F)cc3c(=O)c(C(=O)O)cn(C4C[C@H]4F)c3c2Cl)CC12CC2 (stereo partly specified) | inactive | inactive | inactive | inactive | inactive | inactive | inactive |  | inactive | inactive | inactive | inactive |  |  |  |  | inactive | inactive |  | inactive
CCCCCCCC[N+](CCCCCCCC)(CCCCCCCC)CCCCCCCC | 8.62 µM (active) | inactive | inactive | inactive | inactive | inactive |  | 16.2 µM (active) |  | inactive | inactive | inactive |  |  | inactive |  | inactive | 24.3 µM (active) | 4.57 µM (active) | 
CCCCCCCCCCCC(=O)N(CC)CC | inactive | inactive | inactive | inactive | inactive | inactive | inactive | inactive | inactive | inactive | inactive | inactive | inactive |  | inactive |  | inactive | inactive |  | inactive
CC(C)(C)NSc1nc2ccccc2s1 | inactive | inactive | inactive | inactive | inactive | inactive | inactive | inactive | inactive |  | inactive | inactive | inactive | inactive |  |  |  | inactive |  | inactive
CCc1cc(S(=O)(=O)O)c2cc(C(C)C)cccc1-2 | inactive | inactive | inactive | inactive | inactive | inactive | inactive |  | inactive |  | inactive | inactive | inactive | inactive | inactive |  | inactive | inactive | inactive | inactive
CCOC(=O)NNc1ccc(N(CC)CC(C)O)nn1 (stereo unspecified) | inactive | inactive | inactive | inactive | inactive | inactive | inactive | inactive | inactive | inactive | inactive | inactive | inactive | inactive | inactive | inactive | inactive | inactive |  | inactive
O=C(O)Cc1c(Cl)ccc(Cl)c1Cl | inactive | inactive | inactive | inactive | inactive |  | inactive | inactive | inactive | inactive | inactive |  |  |  | inactive | inactive | inactive | inactive | inactive | 
